# Data taken from ChEMBL document CHEMBL4513216, “Probing the Open Global Health Chemical Diversity Library for Multistage-Active Starting Points for Next-Generation Antimalarials” (ACS Infect Dis, 2020).
# Out of some 68,000 compounds screened, about 2,700 (4%) showed an effect of 50% or more. The sample holds strong results, similar compounds and a random draw of the others, so the mix is not that of the screen.
# Test system: Plasmodium berghei
# Test: Screen against P. berghei liver stage (PbLuc), transformed with Luciferase, at 2uM
# Assay type: functional, HepG2
# Conditions: tested at 2 uM
row,Compound,INHIBITION [%]
1,O=C(c1cccnc1)N1CCC2(CC1)CN(c1ccccn1)CCO2,-1.81
2,CNc1oc(COc2ccc3c(c2)OCO3)nc1C#N,-6.53
3,CN1[C@@H](C(=O)NCC2CC2)C[C@@H]2CN(Cc3ccoc3)C[C@@H]21,40.83
4,Cc1nc(CN2CCCC(NCc3ccsc3)C2)no1 (stereo not drawn),20.28
5,CCN1CCNC(=O)C12CCN(S(=O)(=O)c1ccc(F)cc1)CC2,26.55
6,CC(C)C1CN(C(=O)c2cc(F)cc3[nH]cnc23)CCS1 (stereo not drawn),11.24
7,COCC1CC2(CCN(C(=O)c3oc4ccccc4c3C)CC2)CO1 (stereo not drawn),5.15
8,COC(=O)[C@H](C)NC(=O)c1nc(C2CC2)n(-c2ccccc2Cl)n1,13.65
9,c1ccc(-c2noc(CN3CCOC(Cn4cccn4)C3)n2)nc1 (stereo not drawn),23.71
10,COCC(=O)N1CC(c2csc(NC(C)=O)n2)C1,50.74
11,Cc1ccc(C(=O)N2CCC[C@@H]2Cn2nnc3c(O)nc(C)nc32)cc1,-15.93
12,CCCc1nnc(C(=O)N(C)Cc2cnc3ccccn23)o1,-2.89
13,CCN(Cc1ccncc1)CC1(O)CCN(C(=O)c2ccccc2C)C1 (stereo not drawn),44.07
14,Cc1ccc2c(c1)C(=O)NCC1(CCN(C(=O)c3ccnn3C)CC1)O2,59.27
15,CC(C)CS(=O)(=O)N1C[C@@H]2C[C@H](C(=O)NCc3ccccc3)[C@H](C1)O2,75.33
16,Cn1ncnc1CNC1CCCc2cc(F)ccc21 (stereo not drawn),-9.03
17,O=C(CC1CC1)N1CCC2(CC1)CN(c1ncccn1)CCO2,-26.24
18,COc1ncc(-c2ccc(O)cc2)c(OC)n1,24.44
19,CS(=O)(=O)c1ccccc1NCc1ccc(Cn2ccnc2)cc1,6.78
20,COc1cc(C2CC(=O)Nc3c2nc2n3CCCC2)ccc1O (stereo not drawn),0.1
21,COCC(O)CN1CCC(NC(=O)c2ccccc2Cl)CC1 (stereo not drawn),-41.8
22,Cc1ccc(NC(=O)c2ccc(=O)n(CC(=O)NC3CCCC3)n2)cc1,50.2
23,CCc1ncnc2c1CCN(S(=O)(=O)CC)CC2,1.81
24,CC(C)CN1CCNC(=O)C12CCN(S(=O)(=O)c1ccc(F)cc1)CC2,55.66
25,O=S(=O)(Nc1cnn(C2CCOCC2)c1)c1ccc(F)c(F)c1,-38.4
26,O=C1COc2c(cccc2C(=O)N2CCCCC2Cn2cccn2)N1 (stereo not drawn),63.93
27,COCCNC(=O)c1nnc2ccc(N3CCOCC3)cc2n1,26.54

row,Compound,INHIBITION [%]
1,O=S(=O)(c1ccc2c(c1)OCCO2)N1CCC(OCc2ccccn2)C1 (stereo not drawn),-26.14
2,CSCCC(C)(O)CNS(=O)(=O)Cc1cccc(C)c1 (stereo not drawn),-40.82
3,O=C(NCC1CC1)C1CN(C(=O)c2ccnnc2)CC12CCOCC2 (stereo not drawn),59.59
4,Cn1cc(-c2csc(N3CCOCC3)n2)cn1,13.35
5,O=C(COCc1nc(-c2ccncc2)no1)N1CCCCC1,27.89
6,CC(O)C1CCN(C(=O)Nc2nc(-c3ccccc3)ns2)CC1 (stereo not drawn),-65.84
7,O=C1NCCCCC1Sc1n[nH]c(=O)n1C1CC1 (stereo not drawn),-5.76
8,Cc1nnsc1CN(C)C(=O)CN1CC2(CCNCC2)OC1=O,-7.96
9,Cc1nccnc1N1C[C@H]2CN(C3CCOCC3)C[C@@]2(C(=O)O)C1,8.93
10,CN(C)C(=O)CN1CC[C@H]2CN(S(C)(=O)=O)C[C@@H]2C1=O,21.06
11,COc1ccccc1C(CNC(=O)NCc1cc[nH]n1)N1CCCC1 (stereo not drawn),-10.44
12,CCC1c2ccsc2CCN1C(=O)NCc1cccnc1N(C)C (stereo not drawn),8.5
13,COc1cc(N2CCC3(CC2)CC(N2CCN(C)CC2)CO3)ncn1 (stereo not drawn),-39.89
14,COCCC1COC2(CCN(C(=O)c3ccncc3)CC2)C1 (stereo not drawn),2.5
15,CCN1CCCC(O)(CNCc2ccncc2)C1 (stereo not drawn),50.02
16,CCCNC(c1ccc(F)cc1)c1cccnc1 (stereo not drawn),26.18
17,CC(C)NS(=O)(=O)c1cc(C(=O)O)cc(-c2ccccc2CN(C)C)c1,58.24
18,CN1CCC(Oc2ccc(NC(=O)c3ccccc3Br)cc2)CC1,16.64
19,CCC(CNS(C)(=O)=O)Oc1ccccc1F (stereo not drawn),14.69
20,N#Cc1c(Cl)nsc1NCc1cccnc1OC1CCCC1,-59.9
21,Cc1csc(C(Cc2ccsc2)NC(=O)CN(C)Cc2ccccn2)n1 (stereo not drawn),7.39
22,CN(C)S(=O)(=O)c1csc(C(=O)N2CCSCC2)c1,68.33
23,O=c1[nH]c(N2CCCCC2)nc2c1CCN(Cc1cccnc1)C2,43.23
24,CC1CN(C)c2ccccc2CN1C(=O)NCc1ccon1 (stereo not drawn),16.79
25,Cc1nnc(NC(=O)NCc2ccc(OC3CCCC3)nc2)s1,12.74
26,Cc1noc(-c2ccc(N3CCCC(C(=O)N4CCSCC4)C3)nc2)n1 (stereo not drawn),-13.24
